Values joined by “and” are separate entries in the source; they are usually repeats but may differ in a detail not shown here. Identical values can stand only once. Like-named read-outs stand apart in the source and are kept apart here.

These results are taken from article PMC5540273 (PLoS ONE, 2017).

One experiment deals with MRCKA. The settings on record: concentration: 1 μM, replicates: in singlicate, n = 1.
In the next experiment the test system is T1, MRCKB.
T1 construct: gene CDC42BPB
The settings on record: concentration: 1 μM, replicates: in singlicate; n = 1.

For a further experiment, the system named is MST1R. The settings on record: concentration: 1 μM, replicates: in singlicate, n = 1.
A further experiment concerns T2, MST1.
T2 construct: gene STK4
The settings on record: concentration: 1 μM, replicates: in singlicate; n = 1.

A further experiment has as its system T3, MST2.
T3 construct: gene STK3
The settings on record: concentration: 1 μM, replicates: in singlicate, n = 1.

The next experiment has as its system T4, MST3.
T4 construct: gene STK24
The settings on record: concentration: 1 μM, replicates: in singlicate; n = 1.

For a further experiment, the system named is MST4. The settings on record: concentration: 1 μM, replicates: in singlicate; n = 1.
The subject of another experiment is MTOR. The settings on record: concentration: 1 μM, replicates: in singlicate, n = 1.
Another experiment relates to MUSK. The settings on record: concentration: 1 μM, replicates: in singlicate; n = 1.
The subject of the next experiment is MYLK2. The settings on record: concentration: 1 μM, replicates: in singlicate; n = 1.
For the next experiment, the system named is MYLK4. The settings on record: concentration: 1 μM, replicates: in singlicate, n = 1.
The test system of a further experiment is MYLK. The settings on record: concentration: 1 μM, replicates: in singlicate, n = 1.
The next experiment relates to MYO3A. The settings on record: concentration: 1 μM, replicates: in singlicate, n = 1.
The subject of another experiment is MYO3B. The settings on record: concentration: 1 μM, replicates: in singlicate; n = 1.
In a further experiment the test system is T5, NDR1.
T5 construct: gene STK38
The settings on record: concentration: 1 μM, replicates: in singlicate, n = 1.

For another experiment, the system named is NDR2. The settings on record: concentration: 1 μM, replicates: in singlicate, n = 1.
For the next experiment, the system named is NEK10. The settings on record: concentration: 1 μM, replicates: in singlicate; n = 1.
A further experiment concerns NEK11. The settings on record: concentration: 1 μM, replicates: in singlicate, n = 1.
The next experiment concerns NEK1. The settings on record: concentration: 1 μM, replicates: in singlicate; n = 1.
In another experiment the test system is NEK2. The settings on record: concentration: 1 μM, replicates: in singlicate, n = 1.
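Also: KINOMEscan kinase panel screen.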

On to `NC(=O)c1sc(-n2cnc3ccccc32)cc1OCc1ccccc1F` [GSK1024306], for which the “%Inh” value in the experiment on MRCKA came out at 17%; with MRCKB, 0%; in the experiment with MST1R, 9%; with MST1, 0%; in the experiment on MST2, 0%; with MST3 it was 0%. Further, the “%Inh” value with MST4 stood at 0%; with MTOR, 19%; in the experiment on MUSK, 0%; in the experiment on MYLK2, 7%; in the experiment with MYLK4 it was 6%; with MYLK, 2%. In addition, the “%Inh” value stood at 3% in the experiment with MYO3A; 0% in the experiment with MYO3B; 0% with NDR1; 11% in the experiment on NDR2; 22% in the experiment with NEK10; 32% in the experiment with NEK11. Also, the “%Inh” value with NEK1 and in the experiment on NEK2 was 0% in each case.
For `Clc1cccc(-c2nc(Nc3ccncc3)c3ccccc3n2)c1` [GW873004], the “%Inh” value is given as 3% in the experiment on MRCKA; 42% in the experiment with MRCKB; 0% in the experiment with MST1R; 27% in the experiment with MST1; 45% in the experiment with MST2; 9% in the experiment with MST3. The “%Inh” value was 0% with MST4; 36% in the experiment with MTOR; 0% in the experiment on MUSK; 0% with MYLK2; 0% with MYLK4; 0% in the experiment with MYLK. In addition, the “%Inh” value is 15% in the experiment with MYO3A; 17% with MYO3B; 15% in the experiment with NDR1; 0% with NDR2; 0% in the experiment on NEK10; 0% in the experiment with NEK11. Besides, the “%Inh” value with NEK1 and with NEK2 was 0% throughout.
`COc1cc2ncnc(Nc3ccc(OCc4ccccc4Br)c(Cl)c3)c2cc1OC.Cl` [GI261590]: the “%Inh” value is reported as 23% with MRCKA; 0% in the experiment with MRCKB; 48% in the experiment with MST1R; 10% in the experiment on MST1; 0% with MST2; 0% in the experiment with MST3. Moreover, the “%Inh” value in the experiment on MST4 turned out to be 0%; with MTOR it was 24%; in the experiment with MUSK, 12%; in the experiment with MYLK2, 0%; with MYLK4, 0%; with MYLK it was 10%. In addition, the “%Inh” value in the experiment on MYO3A came out at 38%; with MYO3B it was 0%; in the experiment with NDR1, 0%; in the experiment with NDR2, 0%; in the experiment with NEK10 it was 25%; with NEK11, 0%. In addition, the “%Inh” value in the experiment on NEK1 and with NEK2 was 0% in each case.
With `O=C(Nc1ccccc1F)NC1CCN(c2ccnc(Nc3ccc(F)cc3)n2)C1` (stereo not shown) [GSK1379722], the “%Inh” value in the experiment with MRCKA worked out at 15%; in the experiment with MRCKB, 0%; with MST1R it was 38%; with MST1, 0%; in the experiment on MST2 it was 0%; in the experiment on MST3, 0%. Further, the “%Inh” value in the experiment with MST4 was 0%; with MTOR, 17%; in the experiment on MUSK, 2%; with MYLK2, 12%; with MYLK4 it was 0%; in the experiment with MYLK, 0%. Besides, the “%Inh” value was determined as 2% with MYO3A; 0% in the experiment with MYO3B; 12% with NDR1; 0% with NDR2; 22% in the experiment on NEK10; 2% in the experiment on NEK11. Besides, the “%Inh” value in the experiment on NEK1 and in the experiment on NEK2 was 0% throughout.
As for `COc1ccc(-c2nc3n(c2-c2ccncc2)CCC3)cc1` [SKF-104493], the “%Inh” value in the experiment with MRCKA (1 µM) is 0% and 2%; in the experiment on MRCKB it was 0%; in the experiment on MST1R (1 µM) it was 19% and 14%; in the experiment on MST1, 0%; with MST2 (1 µM) it was 4% and 16%; with MST3, 0%. Further, the “%Inh” value with MST4 was 0%; in the experiment with MTOR (1 µM), 0% and 11%; in the experiment on MUSK, 3%; in the experiment with MYLK2, 0%; with MYLK4 (1 µM), 0% and 12%; with MYLK (1 µM), 14% and 8%. Further, the “%Inh” value was 7% and 25% in the experiment with MYO3A (1 µM); 0% in the experiment with MYO3B; 22% and 13% in the experiment with NDR1 (1 µM); 16% and 10% in the experiment with NDR2 (1 µM); 0% in the experiment on NEK10; 42% and 13% with NEK11 (1 µM). Besides, the “%Inh” value with NEK1 was 0%; in the experiment on NEK2 (1 µM) it was 0% and 4%.
In the case of `CC(C)(C)OC(=O)NC1CCCN(c2cc(-c3ccc4c(N)n[nH]c4c3)nc(N)n2)C1` (stereo not shown) [GSK2286096], the “%Inh” value with MRCKA is reported as 9%; with MRCKB, 0%; in the experiment on MST1R it was 31%; in the experiment with MST1 it was 0%; with MST2 it was 0%; in the experiment on MST3 it was 6%. Moreover, the “%Inh” value in the experiment with MST4 came to 0%; in the experiment with MTOR, 8%; in the experiment with MUSK it was 0%; in the experiment with MYLK2, 24%; in the experiment on MYLK4, 0%; with MYLK, 0%. The “%Inh” value turned out to be 0% with MYO3A; 0% in the experiment on MYO3B; 21% in the experiment with NDR1; 0% in the experiment with NDR2; 0% in the experiment on NEK10; 0% in the experiment on NEK11. Besides, the “%Inh” value came out at 0% in the experiment with NEK1 and 7% in the experiment with NEK2.
Take `O=c1cc(N2CCOCC2)nc2n(Cc3cccc(Cl)c3)ccn12` [GSK2296823]: the “%Inh” value with MRCKA was found to be 7%; in the experiment on MRCKB, 16%; in the experiment on MST1R, 17%; in the experiment on MST1, 0%; with MST2, 11%; in the experiment with MST3, 0%. The “%Inh” value in the experiment with MST4 is 0%; in the experiment with MTOR it was 62%; with MUSK, 11%; with MYLK2 it was 2%; in the experiment on MYLK4, 0%; in the experiment on MYLK it was 61%. In addition, the “%Inh” value in the experiment with MYO3A worked out at 0%; with MYO3B it was 0%; in the experiment with NDR1 it was 8%; in the experiment with NDR2 it was 0%; with NEK10, 0%; with NEK11 it was 0%. The figures for the “%Inh” value in the experiment on NEK1 and in the experiment on NEK2 were 0% and 10%, respectively.
On to `Fc1cccc(COc2ccc(Nc3ncnc4cc[nH]c34)cc2Cl)c1`, for which the “%Inh” value with MRCKA is 10%; in the experiment on MRCKB it was 0%; with MST1R it was 30%; in the experiment on MST1, 16%; in the experiment with MST2, 19%; in the experiment on MST3 it was 23%. Besides, the “%Inh” value in the experiment with MST4 was found to be 0%; in the experiment on MTOR it was 0%; with MUSK it was 10%; in the experiment with MYLK2, 0%; in the experiment with MYLK4 it was 8%; in the experiment with MYLK, 10%. For the same compound, the “%Inh” value with MYO3A stood at 4%; with MYO3B, 29%; in the experiment on NDR1, 24%; in the experiment on NDR2, 8%; in the experiment on NEK10, 0%; with NEK11, 0%. In addition, the “%Inh” value with NEK1 is 0%; in the experiment with NEK2, 12%.
